Results filed as inconclusive are left out. Activity calls are given as the source filed them. The call rests on the fitted dose curve; in most records, active means well fitted curve in the direction sought with a large enough effect; inconclusive means small, poorly fitted or top-dose-only effect, or another doubt; inactive means no such curve, though single readings can be large; an effect the other way counts as inactive or inconclusive.
What was measured:
[1] = test system: Zika virus NS2B-NS3 protease (linked construct); test: Primary screen NINDS Rhodamine qHTS for Zika virus inhibitors (AID 1347160); further: potency means the concentration at half of the fitted maximal effect; nearly all actives have a fitted effect of over 55% in size
Outline: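 Enzyme (25 nM, linked NS2B-NS3) was preincubated 15 min with compound in 10 mM Tris-HCl pH 8.0, 0.01% Tween 20. Rhodamine110 substrate (1.5 microM) was then added and fluorescence read at start and after 15 min.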

[2] = OV-KATE Cancer Cell Toxicity qHTS against the NCATS CANVASS Library (AID 1347345); further: potency means the concentration at half of the fitted maximal effect
Outline: (§1)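 Cells were seeded at 1000 per well, allowed 4 h at 37 degrees C/5% CO2, then pin-treated with an 11-point compound series. After 72 h, viability was read as CellTiter-Glo luminescence following 15min at room temperature.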

[3] = HPAF-II Cancer Cell Toxicity qHTS against the NCATS CANVASS Library (AID 1347346); further: potency means the concentration at half of the fitted maximal effect; nearly all actives have a fitted effect of over 55% in size
Outline: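 Using 1000 HPAF-II cells per well, we titrated compounds over 11 concentrations for 72 h at 37 degrees C/5% CO2, with bortezomib as control. Cell survival was quantified by CellTiter-Glo luminescence.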

[4] = UWB1.289 Cancer Cell Toxicity qHTS against the NCATS CANVASS Library (AID 1347347); further: potency means the concentration at half of the fitted maximal effect; nearly all actives have a fitted effect of over 60% in size
Outline: as §1

[5] = Panc-1005 Cancer Cell Toxicity qHTS against the NCATS CANVASS Library (AID 1347349); further: potency means the concentration at half of the fitted maximal effect; nearly all actives have a fitted effect of over 60% in size
Outline: as §1

[6] = U-118MG Cancer Cell Toxicity qHTS against the NCATS CANVASS Library (AID 1347351); further: potency means the concentration at half of the fitted maximal effect
Outline: as §1

[7] = COV-362 Cancer Cell Toxicity qHTS against the NCATS CANVASS Library (AID 1347352); further: potency means the concentration at half of the fitted maximal effect
Outline: (§2)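 Using an ATP-based luminescent reagent after three days of treatment, toxicity is scored across an eleven-concentration range in wells holding 1000 cells each.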

[8] = HEK-293 Cancer Cell Toxicity qHTS against the NCATS CANVASS Library (AID 1347355); further: potency means the concentration at half of the fitted maximal effect; nearly all actives have a fitted effect of over 65% in size
Outline: as §2

[9] = HEK293 18hr Apoptosis Induction qHTS against the NCATS CANVASS Library (AID 1347357); further: potency means the concentration at half of the fitted maximal effect
Outline: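 Cells seeded at 500/well in DMEM + 10% FBS. Compounds pinned, 11 concentrations. 18 h, 37 degrees C/5% CO2. Caspase-Glo 3/7 added, 15 min RT dark, luminescence read.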

[10] = HEK293 24hr Apoptosis Induction qHTS against the NCATS CANVASS Library (AID 1347359); further: potency means the concentration at half of the fitted maximal effect
Outline: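 HEK293 cells (500/well, DMEM + 10% FBS) were exposed to compounds in an 11-point series for 24 hours at 37 degrees C, then caspase-3/7 activity was read by Caspase-Glo DEVD luciferase luminescence after 15 min.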

[11] = HEK293 12hr Apoptosis Induction qHTS against the NCATS CANVASS Library (AID 1347361); further: potency means the concentration at half of the fitted maximal effect
Outline: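 Cells are seeded, dosed with an 11-point compound series and incubated 12 hours. Caspase-3/7 activity is detected by luminescent DEVD-substrate reagent after 15 minutes at room temperature.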

[12] = test system: NAD(P)H diaphorase (Clostridium kluyveri); test: Diaphorse counterscreen qHTS: Assay Interference Panel against the NCATS CANVASS Library (AID 1347362)
Outline: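 Clostridium kluyveri diaphorase in PBS with 0.01% Tween-20 was preincubated 15 min at room temperature in the dark with compounds (11-point series). Resorufin fluorescence (ex 525/20, em 598/25) was read 5 min after adding resazurin/NADH.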

[13] = target: Luciferin 4-monooxygenase (Photinus pyralis) (UniProt P08659); test: Firefly luciferase counterscreen qHTS: Assay Interference Panel against the NCATS CANVASS Library (AID 1347363); further: series mostly up to about 57 µM
Chain of Luciferin 4-monooxygenase (Photinus pyralis) (P08659 whole entry, looked up): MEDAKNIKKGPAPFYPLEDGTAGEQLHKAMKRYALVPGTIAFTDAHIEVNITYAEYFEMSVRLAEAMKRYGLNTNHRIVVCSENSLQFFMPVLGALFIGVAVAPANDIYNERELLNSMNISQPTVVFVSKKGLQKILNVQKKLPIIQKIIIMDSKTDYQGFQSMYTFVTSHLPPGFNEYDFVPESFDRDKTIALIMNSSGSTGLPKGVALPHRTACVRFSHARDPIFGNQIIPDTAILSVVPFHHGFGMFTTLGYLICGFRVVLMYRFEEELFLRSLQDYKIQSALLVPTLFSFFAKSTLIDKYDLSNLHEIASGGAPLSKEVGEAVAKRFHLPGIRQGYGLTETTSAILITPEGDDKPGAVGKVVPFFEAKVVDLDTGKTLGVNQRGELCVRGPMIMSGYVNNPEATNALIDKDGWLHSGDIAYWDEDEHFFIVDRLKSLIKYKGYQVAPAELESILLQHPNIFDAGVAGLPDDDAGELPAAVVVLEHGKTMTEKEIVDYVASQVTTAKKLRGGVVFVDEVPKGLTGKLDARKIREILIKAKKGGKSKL
Outline: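 Purified P. pyralis luciferase was added to compounds (11-point series) preincubated 15 min at room temperature with substrate containing 0.013 mM D-luciferin and 0.013 mM ATP; luminescence was read after 5 min.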

[14] = KB-8-5-11 Cancer Cell Toxicity qHTS against the NCATS CANVASS Library (AID 1347364); further: potency means the concentration at half of the fitted maximal effect; nearly all actives have a fitted effect of over 75% in size
Outline: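 Luminescent ATP signal (CellTiter-Glo, 10 min at room temperature) measured cell survival of KB-8-5-11 after 72 hr compound treatment. For confirmation, the cells were also grown with 1uM tariquidar.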

[15] = MCF7 Cancer Cell Toxicity qHTS against the NCATS CANVASS Library (AID 1347369); further: potency means the concentration at half of the fitted maximal effect
Outline: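 Cells seeded at 500/well, then compound pinned. Plates incubated 72 hr at 37C, 5% CO2. CellTiterGlo added; luminescence read.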

[16] = target: Nuclear receptor subfamily 1 group I member 3 (Homo sapiens) (UniProt Q14994); test: qHTS for Constitutive Androstane Receptor (CAR) Antagonist screened against the NCATS CANVASS Library (AID 1347372); further: potency means the concentration at half of the fitted maximal effect
Chain of Nuclear receptor subfamily 1 group I member 3 (Homo sapiens) (Q14994 whole entry, looked up): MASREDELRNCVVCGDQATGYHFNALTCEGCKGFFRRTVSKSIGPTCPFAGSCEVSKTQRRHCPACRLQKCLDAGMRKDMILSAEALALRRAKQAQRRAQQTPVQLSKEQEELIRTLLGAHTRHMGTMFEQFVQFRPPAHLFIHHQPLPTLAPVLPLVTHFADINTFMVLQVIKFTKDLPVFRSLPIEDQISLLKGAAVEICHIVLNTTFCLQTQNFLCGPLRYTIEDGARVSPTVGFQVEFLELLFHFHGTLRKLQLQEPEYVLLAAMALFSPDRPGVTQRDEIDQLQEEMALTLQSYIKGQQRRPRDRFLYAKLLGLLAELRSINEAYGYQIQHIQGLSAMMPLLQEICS
Outline: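 Cells were seeded and left 4hr to attach, then received compound at 11 concentrations and 50 nM CITCO. Following 24hr incubation, fluorescence viability and luciferase luminescence were read sequentially.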

[17] = target: Nuclear receptor subfamily 1 group I member 3 (Homo sapiens) (UniProt Q14994); test: qHTS for Constitutive Androstane Receptor (CAR) Agonist screened against the NCATS CANVASS Library (AID 1347373);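 further: every well also contained 1.5 µM PK11195 alongside the test compound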
Outline: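 In an 11-point concentration series, compounds were incubated 24hr with HepG2 cells carrying hCAR and a CYP2B6-2.2kb reporter, with PK11195 at 1.5uM final. A CellTiter-Fluor viability read preceded the ONE-Glo luminescence read.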

[18] = 10-beta competent E. coli microbial cell viability qHTS against the NCATS CANVASS Library (AID 1347376); further: series mostly up to about 46 µM
Outline: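 Overnight 37C exposure of 10-beta E. coli (0.2 OD) to an 11-point concentration series; ATP-based luminescence after 20 min room-temperature reagent incubation; daunomycin as control.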

[19] = qHTS for H2AX Agonists against the NCATS CANVASS Library (AID 1347378)
Outline: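 CHO-K1, 1000 cells/well, o/n 37C; cpd several conc, 3 hr 37C, 0.76% DMSO; lyse 30 min RT; cryptate anti-pH2AX(S139) + d2 anti-H2AX, 24 hr RT; HTRF 665/620.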

[20] = qHTS for Inflammasome Signaling Inhibitors: IL-1-beta AlphaLISA screen against the NCATS CANVASS Library (AID 1347379)
Outline: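 THP-1, 1 hr compound pre-incubation, then LPS 250 ng/mL + ATP 1.25 mM (final); 16 hr total with compound; IL-1B AlphaLISA, ex 680/em 615 nm; 11-point qHTS, up to 57.5 uM final.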

[21] = qHTS for Antimalaria activity screened against the NCATS CANVASS Library (AID 1347380); further: potency means the concentration at half of the fitted maximal effect; nearly all actives have a fitted effect of over 40% in size
Outline: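 Measures proliferation or cytotoxicity against Dd2 blood stages in 72 h cultures, 11-point qHTS dosing, with SYBR Green fluorescence as read-out; dihydroartemisinin titration served as control.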

[22] = Inflammasome Signaling qHTS Counterscreen: IL-1-beta AlphaLISA counterscreen against the NCATS CANVASS Library (AID 1347381);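 further: cell-free check with purified IL-1β in medium and no THP-1 cells; series mostly up to about 57 µM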
Outline: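 Here, no cellular stimulation occurs; compounds in an 11-point series meet 4 pg purified IL-1-beta directly. Bead-based AlphaLISA detection follows (1 h acceptor/antibody, then 30 min donor, dark, room temperature), with excitation at 680 nm.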

[23] = qHTS assay for small molecule disruptors of mitochondrial membrane potential screened against the NCATS CANVASS Library (AID 1347389); further: potency means the concentration at half of the fitted maximal effect; nearly all actives have a fitted effect of over 60% in size
Outline: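 Cells (HepG2) seeded the day before received compound or DMSO for 1 hr, then Mito-MPS dye for 30 min at 37C; emission at 590 nm over 535 nm gave the polarization signal.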

[24] = Secretion counterscreen for inhibitors of the SERCaMP assay screened against the NCATS CANVASS Library (AID 1347390)
Outline: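 SH-SY5Y-GLuc STOP cells; 4 h attach; cpds 0.001 - 77 uM (qHTS, 11 pts), 20 h 37C/5% CO2; coelenterazine in glow buffer; luminescence, 5 s exposure.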

[25] = qHTS for activators of dead-cell proteases activity screened against the NCATS CANVASS Library (AID 1347392);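 further: luminescence from protease leaking out of membrane-damaged cells cleaving impermeant substrate; potency means the concentration at half of the fitted maximal effect; rising signal means more cytotoxicity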
Outline: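 Cytotoxicity in HepG2 cells was assessed by released protease cleaving AAF-aminoluciferin, with luminescence as signal. Exposure lasted 5 h at 37C across an 11-point series.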

[26] = Vero-766 cells viability qHTS against the NCATS CANVASS Library: Counterscreen for Zika virus inhibition assay (AID 1347394); further: potency means the concentration at half of the fitted maximal effect; nearly all actives have a fitted effect of over 60% in size
Outline: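 Vero 766, no virus; 1000 cells/well; o/n attach; cpd 11-pt; 72 h, 37C, 5% CO2; CTG luminescence; cell-free media wells = 100% inhibition.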

[27] = Viability qHTS for inhibitors of the SERCaMP assay screened against the NCATS CANVASS Library (AID 1347400); further: potency means the concentration at half of the fitted maximal effect; nearly all actives have a fitted effect of over 70% in size
Outline: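 Measures loss of viability in SERCaMP reporter SH-SY5Y cells treated for 48 h with compounds; luminescent ATP detection by CellTiter-Glo.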

[28] = Redox Reaction Profiling qHTS: Assay Interference Panel against the NCATS CANVASS Library (AID 1347401)
Outline: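 Quantitative HTS over an 11-point series was run in HEPES pH 7.3 with 50 mM NaCl, 200 uM DTT and 5 uM resazurin. Initial and 15-min resorufin fluorescence readings were taken.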

Measured: Potency

C[C@@H]1CC[C@@H](c2ccoc2)N2C[C@@]3(CC[C@@H]12)CS[C@@]1(CC[C@H]2[C@H](C)CC[C@@H](c4ccoc4)N2[C@@H]1O)C3
active: [1] 31.1 µM | [2] 7.47 µM | [3] 2.98 µM | [4] 6.66 µM | [5] 5.3 µM | [6] 8.41 µM | [7] 7.47 µM | [8] 7.43 µM | [9] 8.33 µM | [10] 10.5 µM | [11] 8.33 µM | [14] 8.33 µM | [15] 11.7 µM | [16] 8.31 µM | [19] 10.9 µM | [20] 8.63 µM | [21] 1.88 µM | [23] 13.2 µM | [24] 12.2 µM | [25] 11.7 µM | [26] 7.41 µM | [27] 13.5 µM
inactive: [12] | [13] | [17] | [18] | [22] | [28]
